{"source": "the supplement of paper PMC9023506", "note": "Where a name gives a salt, the structure may show the parent alone.", "data": [{"test_system": "Danio rerio larvae (5 dpf)", "assay": "excitability to 1-s acoustic pulses, difference vs DMSO (percentage points (treated minus DMSO)); higher = more of the behaviour than the DMSO vehicle control", "conditions": "10 µM; exposure time: 3 h pre-incubation + 3 h imaging", "description": "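5-dpf wild-type zebrafish larvae were imaged in 96-well plates. They were treated with 190 Tocris FDA-approved drugs at 10 µM (1 µl/ml DMSO) for 3 h before and 3 h during imaging at 28.5 °C, 48 larvae per drug. Automated image analysis gave % time moving and optomotor responses. Values are drug group mean minus DMSO vehicle mean (n=844), in percentage points, for 10 behaviours.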", "values": [{"smiles": "N[C@@H]1C[C@H]1c1ccccc1", "note": "[Tranylcypromine hydrochloride]", "excitability to 1-s acoustic pulses": 0.887}, {"smiles": "CN1C[C@H](C(=O)N[C@]2(C)O[C@@]3(O)[C@@H]4CCCN4C(=O)[C@H](Cc4ccccc4)N3C2=O)C[C@@H]2c3cccc4[nH]cc(c34)C[C@H]21", "note": "[Dihydroergotamine mesylate]", "excitability to 1-s acoustic pulses": 1.17}, {"smiles": "C=CCN1C[C@H](C(=O)N(CCCN(C)C)C(=O)NCC)C[C@@H]2c3cccc4[nH]cc(c34)C[C@H]21", "note": "[Cabergoline]", "excitability to 1-s acoustic pulses": 10}, {"smiles": "COc1ccc(C(CN(C)C)C2(O)CCCCC2)cc1", "note": "(configuration not stated) [Venlafaxine hydrochloride]", "excitability to 1-s acoustic pulses": 8.33}, {"smiles": "CC(C)C[C@H]1C(=O)N2CCC[C@H]2[C@]2(O)O[C@](NC(=O)[C@@H]3C=C4c5cccc6[nH]c(Br)c(c56)C[C@H]4N(C)C3)(C(C)C)C(=O)N12", "note": "[Bromocriptine mesylate]", "excitability to 1-s acoustic pulses": 17.6}, {"smiles": "CC[C@@H](C(N)=O)N1CCCC1=O", "note": "[Levetiracetam]", "excitability to 1-s acoustic pulses": 1.84}, {"smiles": "CCN(C)C(=O)Oc1cccc([C@H](C)N(C)C)c1", "note": "[Rivastigmine tartrate]", "excitability to 1-s acoustic pulses": 2.04}, {"smiles": "Cc1cccc([C@H](C)c2c[nH]cn2)c1C", "note": "[Dexmedetomidine hydrochloride]", "excitability to 1-s acoustic pulses": 8.78}, {"smiles": "CC(O)(CS(=O)(=O)c1ccc(F)cc1)C(=O)Nc1ccc(C#N)c(C(F)(F)F)c1", "note": "(configuration not stated) [Bicalutamide]", "excitability to 1-s acoustic pulses": 3.69}, {"smiles": "C=C1C[C@@H]2[C@H](CC[C@]3(C)C(=O)CC[C@@H]23)[C@@]2(C)C=CC(=O)C=C12", "note": "[Exemestane]", "excitability to 1-s acoustic pulses": 11.5}, {"smiles": "O=c1[nH]c2ccccc2n1C1CCN(CCCC(c2ccc(F)cc2)c2ccc(F)cc2)CC1", "note": "[Pimozide]", "excitability to 1-s acoustic pulses": -3.54}, {"smiles": "COc1cc2c(cc1OC)C1CC(=O)C(CC(C)C)CN1CC2", "note": "(configuration not stated) [Tetrabenazine]", "excitability to 1-s acoustic pulses": 21.7}]}]}
